JMJD2A Tudor inh: blocks the human JMJD2A Tudor domain; AlphaScreen JMJD2A-Tudor / H3K4me3 peptide binding; 390,000 tested, 4.4% active; O75164; AID 504339; Potency, µM (top dose mostly 114 µM), for inactives: top-dose activity change, negative = inhibition, usual class: inhibitors; further: on the % scale 0 is the no-effect control and ±100 the full control effect; nearly all actives have a fitted effect of over 50% in size
Target sequence (O75164 whole entry, looked up, the tested form may be a part): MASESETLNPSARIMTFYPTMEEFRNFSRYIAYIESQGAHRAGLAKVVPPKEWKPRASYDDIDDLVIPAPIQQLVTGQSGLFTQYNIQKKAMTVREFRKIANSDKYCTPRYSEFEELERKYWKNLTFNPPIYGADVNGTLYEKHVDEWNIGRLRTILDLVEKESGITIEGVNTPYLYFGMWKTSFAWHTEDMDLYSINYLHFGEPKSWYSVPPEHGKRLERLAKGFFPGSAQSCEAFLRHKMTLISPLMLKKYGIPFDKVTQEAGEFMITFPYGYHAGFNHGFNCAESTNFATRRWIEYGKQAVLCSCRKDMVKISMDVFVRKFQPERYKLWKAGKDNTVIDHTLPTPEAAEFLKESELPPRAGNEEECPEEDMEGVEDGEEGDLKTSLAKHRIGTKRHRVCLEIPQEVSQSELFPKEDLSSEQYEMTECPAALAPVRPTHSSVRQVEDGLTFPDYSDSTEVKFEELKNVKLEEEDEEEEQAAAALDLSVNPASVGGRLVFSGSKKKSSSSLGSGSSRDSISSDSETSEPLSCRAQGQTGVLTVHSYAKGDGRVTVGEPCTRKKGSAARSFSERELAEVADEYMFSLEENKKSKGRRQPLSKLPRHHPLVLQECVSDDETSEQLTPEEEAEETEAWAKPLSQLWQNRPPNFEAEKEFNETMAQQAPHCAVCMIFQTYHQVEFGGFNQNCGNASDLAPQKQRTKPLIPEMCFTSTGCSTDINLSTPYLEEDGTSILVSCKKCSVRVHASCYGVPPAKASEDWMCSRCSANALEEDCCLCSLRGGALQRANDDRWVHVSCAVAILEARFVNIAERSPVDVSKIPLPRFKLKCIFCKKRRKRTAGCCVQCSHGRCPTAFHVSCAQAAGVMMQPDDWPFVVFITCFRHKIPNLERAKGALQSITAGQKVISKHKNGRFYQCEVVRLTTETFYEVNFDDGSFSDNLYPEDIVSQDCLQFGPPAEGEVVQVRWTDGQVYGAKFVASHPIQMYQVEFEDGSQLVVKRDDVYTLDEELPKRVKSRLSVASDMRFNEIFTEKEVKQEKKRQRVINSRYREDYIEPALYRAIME
HP1b binding inh: HP1-beta chromodomain-methylated histone interaction inhibition. P83916. AlphaScreen HP1-beta / biotin-H3K9me3 peptide binding. Potency, µM (doses to about 114 µM), for inactives: at the highest dose activity change, negative = inhibition, actives largely listed as inhibitors. 390,000 tested, 0.56% active. AID 540317; further: nearly all actives have a fitted effect of over 70% in size
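HP1-beta protein (50 nM final) preincubated 30 min at room temperature with biotinylated H3(1-18)K9me3 peptide (50 nM) in PBS pH 7.4, 0.01% Tween-20, then compound added for 30 min. AlphaScreen streptavidin donor/nickel chelate acceptor beads (10 ug/mL final), 30 min dark, luminescence read.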
G9a block: inhibitors of human histone lysine methyltransferase G9a; AID 504332; Potency, µM (top dose mostly 102 µM), for the others: at the top dose activity, negative = inhibition, usual class: inhibitors; G9a H3K9 monomethylation, AlphaScreen, 2 h; Q96KQ7; 350,000 tested, 8.8% active; further: on the % scale 0 is the no-effect control and ±100 the full control effect; nearly all actives have a fitted effect of over 75% in size
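Methyltransferase reactions run at room temperature for 2 h (20 nM enzyme, 500 nM biotin-H3K9 peptide, 20 uM SAM) after a 15 min compound preincubation; product detected by AlphaScreen beads and anti-H3K9me1 antibody.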
PLK1 PBD block: inhibitors of human PLK1 polo-box domain binding. P53350. AID 720504. Potency, µM, for the others: max response, negative = inhibition, actives largely listed as inhibitors. Plk1 PBD binding of FITC phosphopeptide, fluorescence polarization. 360,000 tested, 2.8% active; further: series mostly up to about 57 µM; on the % scale 0 is the no-effect control and ±100 the full control effect; nearly all actives have a fitted effect of over 65% in size
BAZ2B inh: inhibitors of human BAZ2B bromodomain. Q9UIF8. 360,000 tested, 4.4% active. Potency, µM (highest dose often 114 µM), without a hit: at the highest dose activity change, negative = inhibition, actives largely listed as inhibitors. AID 504333. AlphaScreen BAZ2B-H3K14Ac peptide displacement; further: on the % scale 0 is the no-effect control and ±100 the full control effect; nearly all actives have a fitted effect of over 60% in size
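BAZ2B 50 nM plus b-H3(5-23)K14Ac 50 nM, PBS pH 7.4/0.01% Tween-20, 30 min RT; compound added (max 110 uM), 30 min RT; streptavidin donor/Ni-chelate acceptor beads 10 ug/mL final, 20 min dark; AlphaScreen read.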
Sfp inh: Sfp phosphopantetheinyl transferase inhibition; Biochemical Sfp PPTase activity, qHTS; AID 1490; 310,000 tested, 3.5% active; Potency, µM, inactives show largest response in the series, negative = inhibition, hits mostly inhibitors;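 further: the enzyme is Sfp with the accession as filed and its product quenches rhodamine fluorescence; 0% = enzyme reaction without inhibitor and -100% = no enzyme wells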
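After 15 min at room temperature with compound, 15 nM Sfp received 5 uM rhodamine-CoA plus 12.5 uM BHQ-2-ybbR (50 mM Hepes pH 7.6, 10 mM MgCl2). Rate came from the fluorescence difference over 30 min, ex 525/em 598 nm.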
Active calls of the source: *; ! = not active in a repeat; [ ] = remark or other dose. Most compounds without a hit are left out; they make up all but 12% or so of the library. The call rests on the fitted dose curve; in most records, active means well fitted curve in the direction sought with a large enough effect; inconclusive means small, poorly fitted or top-dose-only effect, or another doubt; inactive means no such curve, though single readings can be large; an effect the other way counts as inactive or inconclusive. Potency means the concentration at half of the fitted maximal effect.

Screening Cc1ccc(/C=C/C(=O)c2ccccc(=O)c2O)c(C)c1 returned JMJD2A Tudor inh inconclusive, HP1b binding inh -39%, G9a block 50µM*, PLK1 PBD block inconclusive, BAZ2B inh 50µM* and Sfp inh inconclusive.
COCc1cc(C)nc(OCC(=O)N/N=C/c2ccc(O)cc2)c1C#N was read as JMJD2A Tudor inh -10%, HP1b binding inh 34%, G9a block 8%, PLK1 PBD block 0%, BAZ2B inh -5% and Sfp inh 1%.
For OCCOCCOc1cccc2[nH]ccc12 the results were JMJD2A Tudor inh -10%, HP1b binding inh 13%, G9a block -7%, PLK1 PBD block -6%, BAZ2B inh -19% and Sfp inh 22%.
`COc1cccc(CN2CCNC(=O)C2CC(=O)NC2Cc3ccccc3C2)c1` (centres undefined) gave JMJD2A Tudor inh -11%, HP1b binding inh 40%, G9a block 45µM*, PLK1 PBD block -13%, BAZ2B inh inconclusive and Sfp inh 7%.
For O=S(=O)(c1ccc(F)cc1)N1CCN(CC(O)COCc2ccccc2)CC1 (centres undefined) the results were JMJD2A Tudor inh 5.6µM*, HP1b binding inh inconclusive and PLK1 PBD block -1%.
COc1c(O)c(O)c2cc(OC)c3c(OC)cc(=O)c4c5c(=O)c(OC)c(C(C)=O)c6c5c(c1CC=6C)c2c34 was read as Sfp inh -9%.
Screening COc1ccccc1-c1nnc2n1N=C(C)CS2 returned JMJD2A Tudor inh 56µM*, HP1b binding inh 34%, G9a block 20µM*, PLK1 PBD block -22%, BAZ2B inh -3% and Sfp inh 7%.
Screening Cc1ccc(OCCC(=O)NCCc2ccc(S(N)(=O)=O)cc2)cc1 returned JMJD2A Tudor inh 7%, HP1b binding inh 28%, G9a block -7%[59 µM], PLK1 PBD block 7%, BAZ2B inh -7% and Sfp inh 4%.
Screening COCCN(C(=O)c1cc2c(s1)CCCCC2)c1c(N)n(CC(C)C)c(=O)[nH]c1=O returned JMJD2A Tudor inh -12%, HP1b binding inh 52%, G9a block 1%[59 µM], PLK1 PBD block -6% and BAZ2B inh 38%.
For CCOC(=O)c1c(-c2cccc([N+](=O)[O-])c2)csc1NC(=O)CCCOc1ccccc1 the results were JMJD2A Tudor inh 5%, HP1b binding inh 32%, G9a block -24%, PLK1 PBD block -11%, BAZ2B inh 20% and Sfp inh inconclusive.
Screening COc1ccc(S(=O)(=O)N2CCCC2C(=O)Nc2nnc(-c3cccnc3)s2)cc1 (centres undefined) returned JMJD2A Tudor inh -26%, HP1b binding inh -26%, G9a block 3.5µM*, PLK1 PBD block 27µM*, BAZ2B inh -8% and Sfp inh -7%.
NC(=O)CC(NC(=O)c1ccccc1)c1ccc(NCC2CC2)c([N+](=O)[O-])c1 (centres undefined) was read as JMJD2A Tudor inh -25%, HP1b binding inh 18%, G9a block -1%[12.7 µM], PLK1 PBD block -9%, BAZ2B inh 1% and Sfp inh 10%.
`Cc1ccc(NC(=O)c2cccc(NC(=O)N3CCSc4ncccc43)c2)cc1Cl` gave JMJD2A Tudor inh -10%, HP1b binding inh 2%, G9a block inconclusive and BAZ2B inh -16%.
For O=c1c(-c2ccc(Cl)cc2)nc2cnc(N3CCNCC3)nc2n1Cc1ccc(F)cc1 the results were G9a block -6%[12.7 µM] and Sfp inh 45µM*.
For O=C(COC(=O)C1CCN(S(=O)(=O)c2cccs2)CC1)c1cc2ccccc2o1 the results were JMJD2A Tudor inh -5%, HP1b binding inh 47%, G9a block 8.9µM*, PLK1 PBD block -1%, BAZ2B inh -9% and Sfp inh 8%.
`Cn1ccnc1Sc1nc2ccccc2nc1NS(=O)(=O)c1ccccc1` gave JMJD2A Tudor inh -20%, HP1b binding inh 27%, G9a block -28%[59 µM], PLK1 PBD block inconclusive, BAZ2B inh inconclusive and Sfp inh 50µM*.
For Oc1ccccc1-c1nc(NC2CCCC2)c2ccccc2n1 the results were JMJD2A Tudor inh 15%, HP1b binding inh 122%, G9a block -23%[2.33 µM], PLK1 PBD block 2%, BAZ2B inh 35% and Sfp inh 4%.
`COc1ccc2nc(C)c3c(c2c1)OC(C(C)(Cl)Br)C3` (centres undefined) gave JMJD2A Tudor inh -9%, HP1b binding inh 22%, G9a block -7%, PLK1 PBD block -1%, BAZ2B inh -13% and Sfp inh 7%.
`CCOC(=O)c1sc(N2N=C(C)C(N=Nc3cccc(C)c3)C2=O)nc1C` (centres undefined) gave JMJD2A Tudor inh -26%[11.4 µM], HP1b binding inh -1%, G9a block 50µM*, PLK1 PBD block -8%, BAZ2B inh -33% and Sfp inh -22%.
Screening COC(=O)c1cc(OC)c(OC)cc1NC(=O)Cc1cccs1 returned JMJD2A Tudor inh -16%, HP1b binding inh 30%, PLK1 PBD block -12%, BAZ2B inh inconclusive and Sfp inh inconclusive.
Screening CCN1/C(=C/c2ccc3cc(C)cc(C)c3[n+]2CC)Sc2cc(C)ccc21 returned JMJD2A Tudor inh 16µM*, HP1b binding inh inconclusive, G9a block 16µM*, PLK1 PBD block 11%, BAZ2B inh inconclusive and Sfp inh 10µM*.
`COc1ccc(CNC(=O)Cc2cccs2)cc1OC` gave JMJD2A Tudor inh 8%, HP1b binding inh 16%, G9a block 2%, PLK1 PBD block 0%, BAZ2B inh -3% and Sfp inh 2%.
Screening CC(=O)NCCC(=O)N(C)CC1CCN(CCc2cccc(C(F)(F)F)c2)CC1 returned JMJD2A Tudor inh inconclusive, HP1b binding inh 23%, G9a block 66%, PLK1 PBD block 21µM*, BAZ2B inh -29% and Sfp inh 18%.
`Oc1cc2c(cc1O)C(c1ccccc1)CNCC2` (centres undefined) gave JMJD2A Tudor inh 32µM*, HP1b binding inh inconclusive, G9a block 6.7µM*, PLK1 PBD block 2% and Sfp inh 79µM*!.
Screening COc1ccc(C(=O)/C=C/c2cn(CC(O)CN3CCOCC3)c3ccccc23)cc1 (centres undefined) returned JMJD2A Tudor inh -24%, HP1b binding inh -3%, G9a block 45µM*, PLK1 PBD block 17%, BAZ2B inh inconclusive and Sfp inh -22%.
O=C(CN1C(=O)NC2(CCCCC2)C1=O)N1CCN(c2ncccn2)CC1 was read as JMJD2A Tudor inh -2%, HP1b binding inh 20%, G9a block 3%[59 µM], PLK1 PBD block 4% and BAZ2B inh -4%.
